High-throughput results from PubChem BioAssay.
Sampled rows, rich in hits. Any-hit rate of the full collection: about 3.9%.
Anthrax LF prot = Bacillus anthracis LF protease inhibitors, primary screen, biochemical, multiplex microsphere, MLPCN library | multiplex microsphere protease cleavage assay | actives 0.12% (n = 360,000) | inhibition, % at 10 µM; note: plate controls were buffer without enzyme for full effect and enzyme alone for no effect
BoNT A protease = BoNT/A light chain protease inhibitors, primary screen, biochemical, flow cytometry, MLPCN library | multiplex microsphere protease substrate cleavage | actives 0.17% (n = 360,000) | inhibition, % at 10 µM | Botulinum neurotoxin type A light chain protease (Clostridium botulinum A str. ATCC 3502); note: plate controls were buffer without enzyme for full effect and enzyme alone for no effect
Autofluor counter = flagged as autofluorescent in microsphere protease counterscreen. compound autofluorescence counterscreen, microsphere flow cytometry; active compounds read high. fluorescence intensity (no concentration beside the values). actives 3.1% (n = 360,000); in the data active = fluorescence intensity above about 16000; inconclusive = no clear call, values can overlap the other calls
BoNT F protease = BoNT/F light chain protease inhibitors, primary screen, biochemical, flow cytometry, MLPCN library | actives 0.22% (n = 360,000) | inhibition, % at 10 µM | AID 588497, 2011 | Multiplex microsphere protease cleavage assay; in the data active = inhibition above about 35%, passing the limit was not always enough; inconclusive = no clear call, values can overlap the other calls; note: plate controls were buffer without enzyme for full effect and enzyme alone for no effect
MazEF act = activators of E. coli MazEF toxin-antitoxin RNase, primary screen, biochemical, fluorescence, uHTS; activation, % at 20 µM; actives 0.32% (n = 350,000); FAM/BHQ RNA-DNA oligo cleavage fluorescence, 5 h; AID 504720, 2011; Endoribonuclease toxin MazF (Escherichia coli (strain K12)), P0AE70; in the data active = activation above about 50%
Vc quorum ag = inducers of Vibrio cholerae quorum light production without autoinducers, primary screen, BH1578 luxS cqsA deficient, single point; actives 0.16% (n = 350,000); V. cholerae BH1578 lux reporter, luminescence, 6 h; activation, % at 18.7 µM; AID 588436, 2011; in the data active = activation mostly above about 9.7%, no sharp cut-off; inconclusive = no clear call, values can overlap the other calls; inactive = mostly below about 3.7%
* hit, by the source's call. Cut-off read from the data, not from the text of the source, unless noted: active = inhibition above about 30%; inconclusive = no clear call, values can overlap the other calls; inactive = below that.

Screening O=C(COC(=O)C12CC3CC(CC(C3)C1)C2)Nc1ncc(Cl)cc1Cl returned Anthrax LF prot -13.5, BoNT A protease inconclusive, Autofluor counter 14703, BoNT F protease 6.7, MazEF act 0.3 and Vc quorum ag -0.2.
Screening CN(C)CCNC(=O)c1cc(Br)ccc1Cl returned Anthrax LF prot -0.1, BoNT A protease -1.1, Autofluor counter 21132*, BoNT F protease -0.4, MazEF act 1.5 and Vc quorum ag -0.2.
Screening COc1ccc(CNC(=O)C2CC(c3cccc(OC)c3)=NO2)cc1 (centres undefined) returned Anthrax LF prot -8.9, BoNT A protease 9.0, Autofluor counter 19613*, BoNT F protease 8.7, MazEF act -6.8 and Vc quorum ag -0.2.
For COCC(C)NC(C(=O)Nc1cccc(C(C)=O)c1)c1ccccc1 (centres undefined) the results were Anthrax LF prot -2.0, BoNT A protease 0.0, Autofluor counter 4178, BoNT F protease 7.2, MazEF act 5.5 and Vc quorum ag -0.6.
For CCn1c(NCc2ccco2)nc2c1c(=O)n(C)c(=O)n2C the results were Anthrax LF prot 1.3, BoNT A protease -0.9, Autofluor counter 21102*, BoNT F protease -2.0, MazEF act 40.5 and Vc quorum ag -11.5.
For O=C1Nc2ccccc2C1=Nc1ccc(F)cc1 the results were Anthrax LF prot 3.6, BoNT A protease -1.4, Autofluor counter 2953, BoNT F protease 16.4, MazEF act 15.4 and Vc quorum ag inactive.
`C=CCN1C(=O)C(CC(=O)Nc2ccc(OC)cc2)N(Cc2ccco2)C1=S` (centres undefined) gave Anthrax LF prot 1.0, BoNT A protease inconclusive, Autofluor counter 22980*, BoNT F protease -1.3, MazEF act 4.4 and Vc quorum ag -2.0.
`CCN(CC(=O)Nc1c(F)cccc1F)C(=O)c1ccc(C(F)(F)F)cc1` gave Anthrax LF prot -1.7, BoNT A protease -0.4, Autofluor counter 3890, BoNT F protease -8.7, MazEF act 8.0 and Vc quorum ag 0.8.
`CC(=O)c1cc2c(cc1NS(=O)(=O)c1ccc(C)cc1)OCO2` gave Anthrax LF prot -10.8, BoNT A protease 8.7, Autofluor counter 20111*, BoNT F protease 5.0, MazEF act 4.0 and Vc quorum ag -0.2.
Cc1nn(-c2ccccc2)c(C)c1/C=N/NC(=O)c1cc(-c2ccc(Br)s2)[nH]n1 was read as Anthrax LF prot -1.3, BoNT A protease 1.7, Autofluor counter 21752*, BoNT F protease 1.7, MazEF act -8.2 and Vc quorum ag -2.0.
`CC(C)NC(=O)CN1C(=O)CSc2ccc(S(=O)(=O)N3CCCC3)cc21` gave Anthrax LF prot 0.0, BoNT A protease 0.1, Autofluor counter 4114, BoNT F protease -3.7, MazEF act -0.8 and Vc quorum ag -0.3.
For COC(=O)[C@]12CCCCC=C1N(Cc1ccccc1)C(=O)[C@H](CC(=O)NCc1cccs1)C2 the results were Anthrax LF prot 6.3, BoNT A protease -0.6, Autofluor counter 4540 and BoNT F protease -1.3.
`O=C(NCC1CC1)C1Cc2c(-c3ccc4c(c3)OCO4)ccnc2O1` (centres undefined) gave Anthrax LF prot 3.3, BoNT A protease -0.4, Autofluor counter 3074, BoNT F protease 3.2 and Vc quorum ag inactive.
C=CCN1C(=O)CSc2ccc(C(=O)N3CCC4(CC3)OCCO4)cc21 was read as Anthrax LF prot -3.4, BoNT A protease -4.8, Autofluor counter 17917*, BoNT F protease -8.1, MazEF act 3.6 and Vc quorum ag 0.5.
Screening COC(=O)c1ccc(NC(=O)CSc2nnc(-c3ccncc3)n2N)cc1 returned Anthrax LF prot -0.6, BoNT A protease inconclusive, Autofluor counter 20637*, BoNT F protease 4.1, MazEF act 5.2 and Vc quorum ag inactive.
Screening Cc1c(C(=O)OCC(=O)Nc2c(C)n(C)n(-c3ccccc3)c2=O)oc2ccccc12 returned Anthrax LF prot -1.1, BoNT A protease 0.0, Autofluor counter 2134, BoNT F protease -3.3, MazEF act -0.7 and Vc quorum ag -0.3.
Screening COCCN(C(=O)COC(=O)CSc1ccccc1)c1c(N)n(Cc2ccccc2)c(=O)[nH]c1=O returned Anthrax LF prot -4.7, BoNT A protease 1.5, Autofluor counter inconclusive, BoNT F protease -1.3, MazEF act 4.4 and Vc quorum ag 1.3.
For O=C(c1ccc(S(=O)(=O)N2CCC(c3nc4ccccc4s3)CC2)cc1)N1CCOCC1 the results were Anthrax LF prot 0.6, BoNT A protease -3.5, Autofluor counter 23501*, BoNT F protease -1.8, MazEF act 12.1 and Vc quorum ag 0.6.
For O=C(CCCCCn1c(=S)[nH]c2cc3c(cc2c1=O)OCO3)N1CCN(Cc2ccccc2)CC1 the results were Anthrax LF prot -2.6, BoNT A protease -0.6, Autofluor counter 4278, BoNT F protease -8.0, MazEF act 7.4 and Vc quorum ag -0.7.
O=C(c1cccs1)n1cc(C(=S)N2CCOCC2)c2ccccc21 was read as Anthrax LF prot -1.1, BoNT A protease -0.4, Autofluor counter 20879*, BoNT F protease 0.9, MazEF act -4.3 and Vc quorum ag inactive.
Cc1ccc2c(c1)-c1cc(C)nn1C(c1ccc3c(c1)OCO3)N2 (centres undefined) was read as Anthrax LF prot inconclusive, BoNT A protease 2.4, Autofluor counter inconclusive, BoNT F protease 17.2, MazEF act 3.0 and Vc quorum ag -0.3.
Screening COc1ccccc1N1CCN(CC(O)COc2c(OC)cccc2OC)CC1 (centres undefined) returned Anthrax LF prot -0.6, BoNT A protease 0.6, Autofluor counter 19582*, BoNT F protease 0.8, MazEF act 3.1 and Vc quorum ag -5.3.
`O=C(c1ccc(S(=O)(=O)N2CCC(c3nc4ccccc4s3)CC2)cc1)N1CCCCC1` gave Anthrax LF prot 1.0, BoNT A protease 0.2, Autofluor counter 5121, BoNT F protease -4.5, MazEF act -4.2 and Vc quorum ag inactive.
Screening CC1(C(=O)Nc2ccc(Cl)cc2)Cc2c(-c3cccc(C(F)(F)F)c3)ccnc2O1 (centres undefined) returned Anthrax LF prot -9.5, BoNT A protease 0.2, Autofluor counter 2789, BoNT F protease 1.1 and Vc quorum ag inactive.
`Cc1nn(-c2ccccc2)c(C)c1/C=N/NC(=O)CSc1nnc(SCc2ccc(Cl)cc2)s1` gave Anthrax LF prot 0.3, BoNT A protease -0.7, Autofluor counter 2398, BoNT F protease -3.6, MazEF act -16.2 and Vc quorum ag -0.4.
CC(C)(C)SCCNS(=O)(=O)c1ccccc1 was read as Anthrax LF prot 3.6, BoNT A protease 0.1, Autofluor counter 7227, BoNT F protease 2.2, MazEF act 5.7 and Vc quorum ag -6.7.
